Molecules are shown by their SMILES. Results filed as inconclusive are left out. A number with no mark means an inactive call. The source made the active and inactive calls. Calls come from the whole dose curve; as a rule, active = well fitted cell-killing curve with a large enough effect; inconclusive = small, poorly fitted or top-dose-only effect, or effect the other way; inactive = no such curve, though single readings can be large or run the other way.
Potency is the fitted concentration of half-maximal effect.

The assay can be described thus: Quantitative High-Throughput drug screen in 47 multiple myeloma cell lines against the NCATS MIPE library collection: LP1_DSMZ cell viability assay (AID 1918982). Note: nearly all actives have a fitted effect of over 35% in size. The following applies: LP1 myeloma viability, CellTiter-Glo ATP luminescence, 48 h; series mostly up to 45.8 µM; viability (% of control): at the top concentration. The text has this: PI: Beverly A. Mock Ph.D.
Laboratory of Cancer Biology and Genetics,
Center for Cancer Research, National Cancer Institute,
National Institute of Health, Bethesda, Maryland
Drug resistance and disease progression are common in multiple myeloma (MM) patients, underscoring the need for new therapeutic combinations. […] We hypothesized that effective combinations would reduce MYC expression and enhance p16 activity. […] These preclinical data identify potentially useful drug combinations for evaluation in drug-resistant MM and reveal potential mechanisms of combined drug sensitivity.
Described herein is the primary MIPE qHTS used to cherrypick compounds. Validated compounds were then further tested for potential synergistic activiy.
[1] Peat TJ, Gaikwad SM, Dubois W, Gyabaah-Kessie N, Zhang S, Gorjifard S, Phyo Z, Andres M, Hughitt VK, Simpson RM, Miller MA, Girvin AT, Taylor A, Williams D, D'Antonio N, Zhang Y, Rajagopalan A, Flietner E, Wilson K, Zhang X, Shinn P, Klumpp-Thomas C, McKnight C, Itkin Z, Chen L, Kazandijian D, Zhang J, Michalowski AM, Simmons JK, Keats J, Thomas CJ, Mock BA. Drug combinations identified by high-throughput screening promote cell cycle transition and upregulate Smad pathways in myeloma. Cancer Lett. 2023 Aug 1;568:216284. doi: 10.1016/j.canlet.2023.216284. Epub 2023 Jun 24. PMID: 37356470; PMCID: PMC10408729.
SEQUENCE No. (e.g., 1, 2, 3, etc.); […] (e.g., Cells, Incubation, Reagent, etc.); VALUE and DESCRIPTION.
1; Cells; 5 uL; white, solid bottom 1536-well Greiner assay plate.
2; Compounds; 23 nL; Kalypsis pin tool (Wako USA) equipped with a 1536-well pin head to transfer to the assay plates.
3; Incubation; 48 hours; 37C incubation.
4; Reagent;5uL; CellTiter Glo (Promega).
5; Detector; 425V; Luminescence; Viewlux PerkinElmer.
NOTES (numbers refer to Sequence numbers above)
1. The cell-based screening methods employed in this study were like those previously published. Briefly, the corresponding myeloma cell lines were screened in 1,536-well plates with 500 cells, 5-uL per well for inhibition of cell viability (assessed by measuring ATP levels with CellTiterGlo).
2. NCATS MIPE 4.0 library of approved and investigational drugs were added using the Kalypsis pin tool. Wells treated with DMSO only for 100% viability and media only for 0% viability were used as controls.
3. The assay plates were covered and incubated for 48 hours in a 37C, 5% CO2 incubator with controlled humidity.
4. After 48 hours, CellTilter-GloTM luminescent substrate mix (Promega) reagent was added to the assay plate and plates we incubated for 5 min at room temperature.
5. Signal was measured as median relative luminescence units on a ViewLux (PerkinElmer) multiplate reader.
[1] Heske CM, Davis MI, Baumgart JT, Wilson K, Gormally MV, Chen L, Zhang X, Ceribelli M, Duveau DY, Guha R, Ferrer M, Arnaldez FI, Ji J, Tran HL, Zhang Y, Mendoza A, Helman LJ, Thomas CJ. Matrix Screen Identifies Synergistic Combination of PARP Inhibitors and Nicotinamide Phosphoribosyltransferase (NAMPT) Inhibitors in Ewing Sarcoma. Clin Cancer Res. 2017 Dec 1;23(23):7301-7311. doi: 10.1158/1078-0432.CCR-17-1121. Epub 2017 Sep 12. PMID: 28899971; PMCID: PMC6636827.
For orientation: ATP-based viability assays read luminescence as a measure of living cells.
As for `CC(=O)OC[C@@H]1O[C@@H](n2ccc(=O)[nH]c2=O)[C@H](OC(C)=O)[C@H]1OC(C)=O`, the “viability (% of control)” value is 101%.

In the case of `C=CCNC1=C2C[C@@H](C)C[C@H](OC)[C@@H](O)[C@@H](C)C=C(C)[C@H](OC(N)=O)[C@@H](OC)C=CC=C(C)C(=O)NC(=CC1=O)C2=O`, the Potency was 5900 nM (active).

In the case of `C[C@@]12C[C@@]3(O)O[C@@H](O1)[C@]1(COC(=O)c4ccccc4)[C@@H]3C[C@@]12O[C@@H]1O[C@H](CO)[C@@H](O)[C@H](O)[C@@H]1O`, the “viability (% of control)” value was 110%.

`OC[C@H]1OC(O)C[C@@H](O)[C@H]1O` (stereo not given in full): the “viability (% of control)” value was 98.8%.

Turning to `C[C@H](NC(=O)Cc1cc(F)cc(F)c1)C(=O)N[C@H](C(=O)OC(C)(C)C)c1ccccc1`, the “viability (% of control)” value is 89.8%.

As for `C=CC[C@@H]1C=C(C)C[C@H](C)C[C@H](OC)[C@H]2O[C@@](O)(C(=O)C(=O)N3CCCC[C@H]3C(=O)O[C@H](C(C)=C[C@@H]3CC[C@H](O)[C@H](OC)C3)[C@@H](C)[C@@H](O)CC1=O)[C@@H](C)C[C@@H]2OC`, the Potency is 3320 nM (active).

Take `CC(C)(O)CC[C@@H](O)[C@](C)(O)[C@H]1CC[C@@]2(O)C3=CC(=O)[C@@H]4C[C@@H](O)[C@@H](O)C[C@]4(C)[C@@H]3CC[C@]12C`: the “viability (% of control)” value is 109%.

Turning to `COc1cccc2c1C(=O)c1c(O)c3c(c(O)c1C2=O)C[C@@](O)(C(=O)CO)C[C@@H]3O[C@H]1C[C@H](N)[C@H](OC2CCCCO2)[C@H](C)O1` (stereo not given in full), the Potency was 18700 nM (active).

Consider `CC(=O)N[C@H]1[C@@H]([C@H](O)[C@H](O)CO)OC(C(=O)O)=C[C@@H]1N=C(N)N`, for which the “viability (% of control)” value was 102%.

Regarding `C[C@H](NCc1ccc2c(c1)nc(NC(=O)c1ccc(-c3cn[nH]c3)s1)n2CCc1ccccc1)C(C)(C)C`, the Potency is 1050 nM (active).

Regarding `CCN(CC)Cc1ccc2cc(COC(=O)Nc3ccc(C(=O)NO)cc3)ccc2c1`, the Potency was 935 nM (active).

As to `N#CC(=C(O)c1ccc(Cl)cc1Cl)c1nc2cc(Cl)ccc2c(=O)[nH]1`, the “viability (% of control)” value was 112%.

With `C[C@H](NC(=O)[C@@H](O)c1cc(F)cc(F)c1)C(=O)N[C@@H]1C(=O)N(C)c2ccccc2-c2ccccc21`, the “viability (% of control)” value was 94%.

Turning to `COc1cccc2c1C(=O)c1c(O)c3c(c(O)c1C2=O)C[C@@](O)(C(C)=O)C[C@H]3O[C@H]1C[C@H](N)[C@H](O)[C@H](C)O1`, the Potency was 209 nM (active).

Regarding `N[C@H]1CN(c2c(F)cc3c(=O)c(C(=O)O)cn(C4C[C@@H]4F)c3c2Cl)CC12CC2` (stereo not given in full), the “viability (% of control)” value was 104%.

With `N=c1ccn2c(n1)O[C@H]1[C@@H](O)[C@@H](CO)O[C@H]12`, the “viability (% of control)” value is 100%.

For `Cc1ccc2nc(NCCN)c3ncc(C)n3c2c1`, the Potency was 2640 nM (active).

As to `CC(C)N1[N]C(=C2C=c3cc(O)ccc3=N2)c2c(N)ncnc21`, the Potency was 2.6 nM (active).

On to `CS[C@H]1SC[C@@H]2C(=O)N(C)[C@H](C(C)C)C(=O)OC[C@H](NC(=O)c3cnc4ccccc4n3)C(=O)N[C@H](C)C(=O)N(C)[C@@H]1C(=O)N(C)[C@H](C(C)C)C(=O)OC[C@H](NC(=O)c1cnc3ccccc3n1)C(=O)N[C@H](C)C(=O)N2C`, for which the Potency was 6.6 nM (active).

Consider `c1ccc(CNc2nc(NCc3ccccc3)c3ccccc3n2)cc1`, for which the Potency was 23500 nM (active).

On to `CC(C)C[C@H](NC(=O)CNC(=O)c1cc(Cl)ccc1Cl)B1OC(=O)CC(CC(=O)O)(C(=O)O)O1` (stereo not given in full), for which the Potency was 74.3 nM (active).

`COC1=C2C[C@@H](C)C[C@H](OC)[C@@H](O)[C@@H](C)C=C(C)[C@H](OC(N)=O)[C@@H](OC)C=CC=C(C)C(=O)NC(=CC1=O)C2=O`: the Potency is 1180 nM (active).

On to `CCOC(=O)N1CCN([N+]([O-])=NOc2ccc([N+](=O)[O-])cc2C#N)CC1`, for which the Potency was 2640 nM (active).

On to `CCN(CC)CCNC(=O)c1c(C)[nH]c(C=C2C(=O)Nc3ccc(F)cc32)c1C`, for which the Potency was 30300 nM (active).

As for `CCn1c(=O)c2c(nc(C=Cc3ccc(OC)c(OC)c3)n2C)n(CC)c1=O`, the “viability (% of control)” value is 77.4%.

For the compound `CCS(=O)(=O)Nc1ccc2[nH]c(O)c(C(=Nc3ccc(CN4CCCCC4)cc3)c3ccccc3)c2c1`, the Potency was 7430 nM (active).

`C[C@H]1O[C@H](O[C@H]2[C@H](O)[C@@H](O)[C@@H](O[C@H]3[C@H](O)[C@@H](O)C(O)O[C@H]3CO)O[C@H]2CO)[C@H](O)[C@@H](O)[C@H]1N[C@H]1C=C(CO)[C@@H](O)[C@H](O)[C@@H]1O` (stereo not given in full): the “viability (% of control)” value is 92.3%.

`C=C1C(=O)O[C@H]2[C@@H]1CCC(C)=CCC[C@@]1(C)O[C@@H]21`: the Potency was 5900 nM (active).

As for `C[C@H](O)[C@@H]1C(=O)N2C(C(=O)O)=C(S[C@@H]3CN[C@H](CNS(N)(=O)=O)C3)[C@@H](C)[C@@H]12`, the “viability (% of control)” value was 107%.

Take `O=C(CN1C(=O)C2(CCCC2)NC[C@H]1c1cc(F)cc(F)c1)Nc1ccc2c(c1)C[C@@]1(C2)C(=O)Nc2ncccc21`: the “viability (% of control)” value is 74.7%.

With `Cc1ccc([N+](=O)[O-])cc1S(=O)(=O)N(C)N=Cc1cnc2ccc(Br)cn12`, the Potency was 26.4 nM (active).

For the compound `NC(=O)c1ncn([C@@H]2O[C@H](CO)[C@@H](O)[C@@H]2O)c1N`, the “viability (% of control)” value was 103%.

Regarding `OC[C@@H](O)[C@@H](O)[C@H](O)[C@@H](O)CO`, the “viability (% of control)” value is 108%.

For `C[C@H](NC(=O)C(C#N)=Cc1cccc(Br)n1)c1ccccc1`, the Potency was 5900 nM (active).

`C[N+](C)([O-])CCNc1ccc(NCC[N+](C)(C)[O-])c2c1C(=O)c1c(O)ccc(O)c1C2=O`: the “viability (% of control)” value was 106%.

For `C=CCNc1c(O)cc2c(O)c1C[C@@H](C)C[C@H](OC)[C@@H](O)[C@@H](C)C=C(C)[C@H](OC(N)=O)[C@@H](OC)C=CC=C(C)C(=O)N2`, the Potency was 1870 nM (active).

`NS(=O)(=O)OC[C@@H]1C[C@@H](n2ccc3c(N[C@H]4CCc5ccccc54)ncnc32)C[C@H]1O`: the Potency was 662 nM (active).

In the case of `C=Cc1c(C)c2cc3nc(cc4[nH]c(cc5nc(cc1[nH]2)C(C)=C5CCC(=O)O)c(CCC(=O)OC)c4C)[C@@]1(C)C3=CC=C(C(=O)OC)[C@H]1C(=O)OC`, the Potency is 1050 nM (active).

With `C[C@@]12C(=O)OC(=O)[C@@]1(C)C1CCC2O1`, the Potency was 3720 nM (active).

As for `CC(=O)[C@]1(O)Cc2c(O)c3c(c(O)c2[C@@H](O[C@H]2C[C@H](N)[C@@H](O)[C@H](C)O2)C1)C(=O)c1ccccc1C3=O`, the Potency was 1320 nM (active).

Values taken from PubChem BioAssay (NCATS).
